# Test results reported in PubChem BioAssay (EPA / NIEHS).
# Inconclusive results are not listed. Active and inactive are the calls of the source. How the source made its calls, unless noted: active means hit-call score of the fitted dose curve at least 0.9, where 1 is the maximum; inactive means score below 0.9.
# What was measured:
# [1] = CCTE_Shafer_MEA_acute_spike_number: CCTE's Neural Acute Assay for Total Number of Spikes, Shafer Lab (AID 2284008);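 on AC50: curve fitted for decrease in spike count so AC50 reflects inhibitors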
# In short: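 Rat cortical cultures, DIV 13/15, 37 C. 40 min baseline rec, cpd 0.03-40 uM, 40 min post-dose rec. Band-pass 300-5000 Hz, spike threshold 8x rms; % change in spike count per well, DMSO neg ctrl, loss-of-signal fit.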
# [2] = CCTE_Harrill_HTTr_Apoptosis_MCF7: CCTE's 6-hour Apoptosis Assessment for the High-Throughput Transcriptomics (HTTr) Platform, in MCF-7 cells cultured in DMEM + 10% fetal bovine serum, Harrill Lab (AID 2284011)
# In short: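 Read-out: CellEvent Caspase 3/7 Green signal by high content imaging, gain-of-signal indicating apoptosis. MCF-7 cells, DMEM + 10% FBS, eight-point dilution series, 6 h exposure. Curves fitted bidirectionally relative to DMSO negative control.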
# [3] = CCTE_Harrill_HTTr_Viability_MCF7: CCTE's 6-hour Cell Viability Assessment for the High-Throughput Transcriptomics (HTTr) Platform, in MCF-7 cells cultured in DMEM + 10% fetal bovine serum, Harrill Lab (AID 2284010)
# In short: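 Membrane integrity was scored by high-content imaging of propidium iodide dye exclusion after a 6 h exposure across an eight-point dilution series. Data were fitted bidirectionally relative to DMSO as negative control and baseline.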
# [4] = CCTE_Simmons_MITO_basal_resp_rate: CCTE's HepG2 Seahorse XF Respirometric Screening Assay at Basal Respiratory State, Simmons Lab (AID 2284001); conditions: actives raise or lower the signal
# In short: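 HepG2 respirometry; 7-pt titration 125 nM–100 uM final; kinetic OCR at 6 min intervals for 72 min; n=3 biological, technical singles; DMSO baseline, gain or loss fit; fenpyroximate (decrease) and 2,4-DNP (increase) controls.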
# [5] = CCTE_Simmons_MITO_max_resp_rate: CCTE's HepG2 Seahorse XF Respirometric Screening Assay at Maximal Respiratory State [uncoupled], Simmons Lab (AID 2284002); conditions: actives raise or lower the signal
# In short: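 HepG2, Seahorse XF96, maximal OCR post-FCCP. Cpd 125 nM–100 uM final (7 conc), n=3 biological. Kinetic reads every 6 min (3 min mix/3 min measure) over 72 min; fit bidirectional vs DMSO.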
# [6] = CCTE_Simmons_MITO_inhib_resp_rate: CCTE's HepG2 Seahorse XF Respirometric Screening Assay at Inhibited Respiratory State [full ETC block], Simmons Lab (AID 2284006); conditions: actives raise or lower the signal
# In short: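 HepG2 cells on Seahorse XF96; oxygen consumption measured after test compound, then FCCP, then rotenone/antimycin A injections over 72 min. Test chemicals at 7 concentrations, 125 nM–100 uM final. OCR fitted bidirectionally versus DMSO.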
# [7] = CCTE_Simmons_MITO_viability: CellTiter-Glo Viability Assessment for CCTE's HepG2 Seahorse XF Respirometric Screening Assay [post-hoc], Simmons Lab (AID 2284007; active means hit-call score of the fitted dose curve at least 0.9, where 1 is the maximum)
# In short: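 HepG2 cells from the Seahorse XF respirometry run were exposed 90 min to a 7-point series, 125 nM–100 uM final, DMSO vehicle; ATP content then read by luciferase luminescence. Three biological replicates, technical singles; loss of signal fitted versus DMSO.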
smiles,measurement,setting,value
CO[C@H]1/C=C/O[C@@]2(C)Oc3c(C)c(O)c4c(O)c(c(/C=N/N5CCN(C)CC5)c(O)c4c3C2=O)NC(=O)/C(C)=C\C=C\[C@H](C)[C@H](O)[C@@H](C)[C@@H](O)[C@@H](C)[C@H](OC(C)=O)[C@@H]1C,outcome,[1],inactive
same,outcome,[2],inactive
O=C1O[C@H]([C@@H](O)CO)C(O)=C1O,outcome,[1],inactive
same,outcome,[2],inactive
O=C(O)c1ccccc1-n1cc(C(=O)O)c(=O)c2cc(Nc3c(F)cc(F)cc3Cl)c(Cl)cc21,outcome,[1],inactive
same,outcome,[2],inactive
Oc1ccccc1,outcome,[3],inactive
same,outcome,[2],inactive
CCCCCCCCCCCCO,outcome,[1],inactive
same,outcome,[2],inactive
C[C@]12CC[C@@H]3c4ccc(O)cc4CC[C@H]3[C@@H]1CCC2=O,outcome,[3],inactive
same,outcome,[2],inactive
O=c1ccc2ccccc2o1,outcome,[3],inactive
same,outcome,[2],inactive
CC[C@@H]1C[C@H](N(Cc2cc(C(F)(F)F)cc(C(F)(F)F)c2)C(C)=O)c2cc(C(F)(F)F)ccc2N1C(=O)OC(C)C,outcome,[1],inactive
same,outcome,[3],inactive
same,outcome,[2],inactive
O=C(O)Cc1cc(I)c(Oc2ccc(O)c(I)c2)c(I)c1,AC50,[4],27 µM (active)
same,AC50,[5],50 µM (active)
same,outcome,[6],inactive
same,outcome,[7],inactive
same,outcome,[2],inactive
CCCCCCCCOc1ccc(C(=O)c2ccccc2)c(O)c1,outcome,[2],inactive
CN(C)C(=O)C1(N2CCCCC2)CCN(CC[C@@]2(c3ccc(Cl)c(Cl)c3)CN(C(=O)c3ccccc3)CCO2)CC1,outcome,[4],inactive
same,outcome,[5],inactive
same,outcome,[6],inactive
same,AC50,[1],3.26 µM (active)
same,outcome,[2],inactive
CCN(Cc1cccc(S(=O)(=O)O)c1)c1ccc(C(=C2C=CC(=[N+](CC)Cc3cccc(S(=O)(=O)O)c3)C=C2)c2ccccc2S(=O)(=O)[O-])cc1,outcome,[1],inactive
same,outcome,[3],inactive
same,outcome,[2],inactive
CCCOC(=O)c1cc(O)c(O)c(O)c1,outcome,[3],inactive
same,outcome,[2],inactive
Cc1ccc2oc(CN(Cc3ccccc3)C(=O)Nc3c(F)cc(F)cc3F)c(-c3ccc(Cl)cc3)c2c1,outcome,[3],inactive
same,outcome,[2],inactive
O=C(OCCCCCCOC(=O)c1ccccc1)c1ccccc1,outcome,[2],inactive
c1ccc2ccccc2c1,outcome,[2],inactive
CCO[Si](CCCNC(N)=O)(OCC)OCC,outcome,[2],inactive
